Data on 64 compounds can be found in PubChem BioAssay AID463173 (ICCB-Longwood Screening Facility, Harvard Medical School, 2010).

In all, about 52,000 compounds went through this assay and about 4,300 (8.3%) were called active. This is one part of a sample in which actives are shown more often than they occur. No stated cut-off is given here; in the data, active means survival mostly below about 52% (no sharp cut-off); inactive means mostly above about 56%.

The test deals with DeltatarO mutant. Briefly: S. aureus survival, RN4220 and DeltatarO strains – OD600, teichoic acid synthesis inhibitors, primary screen (AID 463173). To be noted: S. aureus RN4220 wild type/DeltatarO growth, OD600, 18 h, active compounds read low, screened at 18.75 µg/mL (by protocol).
Turning to `COc1ccc(-c2nc3cc(C)ccn3c2NC(=O)c2ccc(C)c(C)c2)cc1`, the survival was 68% (inactive).
Take `CCOc1ccccc1CNC(=O)c1cc(-c2ccc(C)c(C)c2)nc2ccccc12`: the survival was 74% (inactive).
To `Cc1ccc(Cn2c(C(=O)Nc3ccc(Cl)cc3)cc3sccc32)cc1` belongs 112% (inactive); to `COc1ccc(-n2ccnc(NCCc3ccccc3)c2=O)cc1OC`, 102% (inactive); to `Cc1ccc(-c2nc(CS(=O)(=O)CC(=O)NCCc3ccccc3)c(C)o2)cc1`, 100% (inactive).
Turning to `COc1cccc(-c2[nH]c3c(c2-c2c(-n4cccc4)n(C)c(=O)[nH]c2=O)c(=O)[nH]c(=O)n3C)c1`, the survival is 63% (active).
Take `O=C(Nc1cccc(-c2nc3ccccc3[nH]2)c1)c1c(F)cccc1F`: the survival was 37% (active).
On to `Cc1ccc(N2CCN(C(=O)NCc3noc4ccccc34)CC2C)cc1` (centres undefined), for which the survival is 30% (active).
Take `O=C(CSc1nccn1Cc1ccc(Cl)cc1)Nc1nc2ccccc2s1`: the survival is 32% (active).
Consider `CN(C)c1ccc(CNC(=O)CCn2c(=O)c3cccn3c3ccc(F)cc32)cc1`, for which the survival is 57% (inactive).
As for `N#CCCCN1C(=O)C(=C(C#N)C#N)c2ccccc21`, the survival was 75% (inactive).
`CC(=O)c1ccc(NC(=O)CC2Nc3cccc4cccc(c34)NC2=O)cc1` (centres undefined): the survival was 72% (inactive).
As to `Cc1cc(OCC(=O)Nc2cc(-c3nc4ncccc4o3)ccc2C)ccc1Cl`, the survival was 50% (inactive).
As for `CCOc1ccc(-c2cn3c(n2)sc2cc(C(=O)NCCC4=CCCCC4)ccc23)cc1`, the survival was 87% (inactive).
With `Cc1ccc(CSc2ccc(-c3cccs3)nn2)cc1`, the survival is 89% (inactive).
Then `COC(=O)c1ccc(NC(=O)C(=O)NCCc2sc3nc(-c4ccc(OC)cc4)nn3c2C)cc1`, with 83% (inactive); and `COc1ccc(CCN2C(=O)c3oc4cc(C)cc(C)c4c(=O)c3C2c2ccc(F)cc2)cc1OC` (centres undefined), with 56% (inactive); and `COc1cccc(CNC(=O)c2ccc(-c3nc(CS(=O)c4ccccc4)c(C)o3)cc2)c1` (centres undefined), with 92% (inactive).
For the compound `COc1ccc(NC(=O)Cn2cc(C(=O)c3ccc(C)c(C)c3)c(=O)c3cc(OC)ccc32)cc1`, the survival is 72% (inactive).
In the case of `Nc1cnc2cccc3c2c1-c1ccccc1C3=O`, the survival is 86% (inactive).
`Cc1ccc(Cl)cc1N1CCN(CCCNC(=O)c2nnc(Cc3cccc(Cl)c3)o2)CC1`: the survival was 25% (active).
With `CCCCNC(=O)c1cc(-c2ccc(Cl)c(Cl)c2)on1`, the survival was 45% (active).
With `Cc1ccc(C)c(Cn2c(=O)n(CCCC(=O)NCc3ccc4c(c3)OCO4)c(=O)c3sccc32)c1`, the survival was 74% (inactive).
`COc1ccc(-c2nc(CSCC(=O)N3CCN(c4ccc(F)cc4)CC3)c(C)o2)cc1`: the survival is 57% (inactive).
With `CCn1cc(C(=O)NCC(C)C)c(=O)c2cc(F)c(N3CCN(C(=O)c4ccco4)CC3)cc21`, the survival was 76% (inactive).
With `CCN1C(=O)/C(=C2\C=Cc3ccccc3N2CC)SC1=S`, the survival is 77% (inactive).
Regarding `CCOC(=O)c1[nH]c(C)c(CCC(=O)Nc2ccc(C(C)=O)cc2)c1C`, the survival is 72% (inactive).
Consider `Cc1c(CCC(=O)NCCc2ccccc2F)c(=O)oc2cc(O)ccc12`, for which the survival was 61% (inactive).
Turning to `Cc1ccc(Cl)cc1N(C)C(=O)c1cc2c(Cl)nc3ccccc3c2s1`, the survival is 54% (inactive).
Then `N#Cc1cc2c(cc1C#N)Oc1ccccc1O2`, with 103% (inactive); and `NCC1Cc2ccccc2O1` (centres undefined), with 103% (inactive); and `Cc1cc(Cl)ccc1OCC(=O)N1CCC(c2nc3ccccc3o2)CC1`, with 54% (inactive).
With `COc1ccccc1NC(=O)CN1C(=O)CSc2ccc(S(=O)(=O)N3CCCC3)cc21`, the survival is 99% (inactive).
For the compound `CC(Sc1nnc(-c2ccccc2Br)o1)C(=O)Nc1cccc(Cl)c1` (centres undefined), the survival is 34% (active).
Take `Cc1ccccc1NC(=O)C(C)Sc1nnc(-c2ccccc2C)o1` (centres undefined): the survival is 74% (inactive).
Then `CC1CCN(c2ccc(-c3cccc(NS(=O)(=O)c4ccc(Cl)s4)c3)nn2)CC1`, with 72% (inactive).
Take `O=C(NCCc1nc2ccccc2n1CCCOc1ccc(Cl)cc1)C1CCCCC1`: the survival was 24% (active).
To `CC(CCc1ccccc1)NC(=O)CSc1n[nH]c(-c2ccccc2Cl)n1` (centres undefined) belongs 54% (inactive); to `Cc1cc(Nc2cc(Cl)ccc2C)n2nc(-c3ccccc3)nc2n1`, 49% (inactive); to `COc1cc(NC(=O)Cn2c(=O)n(CC(=O)NCCc3ccc(OC)c(OC)c3)c(=O)c3sccc32)cc(OC)c1`, 49% (active).
Take `COC(=O)c1ccc(Cn2c(SCc3cccc(C)c3)nc3ccncc32)cc1`: the survival is 83% (inactive).
As for `COc1ccc(NC(=O)c2cc(C3CC3)nc3c2c(C)nn3-c2ccc(C)cc2)cc1OC`, the survival is 144% (inactive).
To `Cc1ccccc1OCC(=O)Nc1nnc(S(=O)(=O)N2CCCC2)s1` belongs 42% (active); to `COc1ccc(S(=O)(=O)Nc2cc(-c3cn4ccccc4n3)ccc2C)cc1`, 102% (inactive); to `O=C(Cn1ncc2c3ccccc3n(Cc3ccc(Cl)cc3)c2c1=O)NCCC1=CCCCC1`, 89% (inactive).
Then `COc1ccc(NC(=O)c2c(NCc3ccc(OC)c(OC)c3OC)sc3c2CCC3)c(OC)c1`, with 83% (inactive); and `CCCOc1ccc(C(=O)Nc2cccc(-c3nc4ccccc4[nH]3)c2)cc1`, with 28% (active).
Regarding `O=C(NCCc1ccc(Cl)cc1)c1ccco1`, the survival was 98% (inactive).
For `Cc1ccc(CCNc2ncnc3onc(-c4ccc(Cl)cc4)c23)cc1`, the survival was 46% (inactive).
Then `O=C(CC1C(=O)N(c2ccc(F)cc2)C(=O)N1Cc1ccc2c(c1)OCO2)Nc1ccc(Cl)cc1` (centres undefined), with 43% (active); and `COc1cccc2cc(C(=O)NCCc3c(C)[nH]c4ccc(F)cc34)c(=O)oc12`, with 53% (inactive).
Regarding `CC1C(=O)CCNC1c1ccccc1` (centres undefined), the survival is 65% (inactive).
Turning to `Cc1ccc(CNC(=O)CSc2c3c(nc4cc(Cl)ccc24)CCCC3)cc1`, the survival is 80% (inactive).
Consider `Cc1ccc(C)c(N2CCN(Cc3csc(C)c3)CC2)c1`, for which the survival is 119% (inactive).
Take `COc1cccc(-c2cc(C(=O)N3CCN(c4ccccc4OC)CC3)no2)c1`: the survival is -4% (active).
Consider `Cc1cc(NC(=O)c2cc(-c3ccc(Cl)c(Cl)c3)on2)n(-c2ccccc2)n1`, for which the survival was 63% (inactive).
As for `CCCCN(CC)C(=O)c1nn(-c2ccc(OC)cc2)c(=O)c2c1c1ccccc1n2C`, the survival was 82% (inactive).
Then `CCc1ccc(NC(=O)N(Cc2c[nH]c3ccccc23)C2CCCCCC2)cc1`, with 102% (inactive).
`Nc1nc(SCc2ccccc2)ns1`: the survival was 53% (inactive).
On to `COc1ccc(C(=O)Nc2ccc(NC(=O)c3cccs3)cc2)cc1OC`, for which the survival is 72% (inactive).
`Cn1c(=O)c2sccc2n2c(CCC(=O)N3CCN(c4cccc(Cl)c4)CC3)nnc12`: the survival is 193% (inactive).
Take `Cc1ccc(C)c(NC(=O)c2cc(=O)c3cc(C)cc(C)c3o2)c1`: the survival is 70% (inactive).
For `CCc1ccccc1NS(=O)(=O)c1cc(Br)cc2c1N(C(=O)C1CC1)CC2`, the survival was 52% (active).
On to `CCn1c(O)c(/C=C/c2nc3ccccc3n2CC)sc1=S`, for which the survival was 78% (inactive).
